Source: PubChem BioAssay (EPA / NIEHS)
Inconclusive results are not listed. The source made the active and inactive calls. The calls were made as follows, unless noted: active = hit-call score of the fitted dose curve at least 0.9, where 1 is the maximum; inconclusive = response in the unintended direction; inactive = score below 0.9.

Legend:
[1] = Tanguay_ZF_120hpf_YSE_legacy: (Legacy) Oregon State University Tanguay Lab 120 Hour Post-fertilization zebrafish Assay for Yolk Sac Edema (AID 2283634);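 as to AC50: actives raise the incidence of yolk sac edema above the DMSO baseline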
In short: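 Single dechorionated embryos were held in sealed plates at 28C with test chemical (0.64% DMSO final) from 6 hpf until 120 hpf. Edema of the yolk sac was then recorded as a binary endpoint; non-mortality endpoints were skipped for dead embryos.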

[2] = Tanguay_ZF_120hpf_AXIS_legacy: (Legacy) Oregon State University Tanguay Lab 120 Hour Post-fertilization zebrafish Assay for Body Axis Malformation (AID 2283635);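 as to AC50: potency for an increased fraction of larvae scored with body axis malformation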
In short: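 Each dechorionated embryo was exposed alone from 6 hpf, with DMSO at 0.64% (vol/vol) and trimethyltin chloride 5 uM as positive control. Axis malformation was recorded at 120 hpf unless the embryo had died.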

[3] = Tanguay_ZF_120hpf_EYE_legacy: (Legacy) Oregon State University Tanguay Lab 120 Hour Post-fertilization zebrafish Assay for Eye Malformation (AID 2283636);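 also: binary presence or absence of eye malformation scored by brightfield in 120 hpf larvae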
In short: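 Static waterborne exposure of dechorionated zebrafish embryos (strain Tropical 5D), 6 to 120 hpf, sealed plates at 28C, 0.64% DMSO vehicle. Eye malformation is scored as a binary endpoint, with gain of signal analysed relative to DMSO.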

[4] = Tanguay_ZF_120hpf_SNOU_legacy: (Legacy) Oregon State University Tanguay Lab 120 Hour Post-fertilization zebrafish Assay for Snout Malformation (AID 2283637)
In short: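 Dechorionated zebrafish, individually housed from 6 hpf in covered, sealed wells at 28C with 0.64% DMSO vehicle, were examined at 120 hpf for snout malformation. Responses were binary and analysed positive-direction relative to DMSO.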

[5] = Tanguay_ZF_120hpf_JAW_legacy: (Legacy) Oregon State University Tanguay Lab 120 Hour Post-fertilization zebrafish Assay for Jaw Malformation (AID 2283638);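 as to AC50: active means more embryos with jaw malformation than DMSO controls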
In short: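 Wild-type 5D embryos, chorion removed at 4 hpf, dosed singly from 6 hpf; 28C static, sealed, foil-covered, to 120 hpf. Endpoint: jaw defect yes/no (brightfield); mortality excludes scoring.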

[6] = Tanguay_ZF_120hpf_OTIC_legacy: (Legacy) Oregon State University Tanguay Lab 120 Hour Post-fertilization zebrafish Assay for Otic Vesicle Malformation (AID 2283639)
In short: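 Wild-type zebrafish larvae, whole-embryo exposure from early stage to 120 hpf at 28C. Binary brightfield scoring of otic vesicle morphology, fitted in the positive direction against the DMSO baseline.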

[7] = Tanguay_ZF_120hpf_PE_legacy: (Legacy) Oregon State University Tanguay Lab 120 Hour Post-fertilization zebrafish Assay for Pericardial Edema (AID 2283640);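 as to AC50: potency for increased incidence of pericardial edema versus DMSO baseline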
In short: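 Zebrafish larvae are exposed from early development to 120 hpf at 28C, with 0.64% DMSO final. Each surviving larva receives a yes/no pericardial edema call by brightfield imaging, analysed relative to the DMSO baseline.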

[8] = Tanguay_ZF_120hpf_BRAI_legacy: (Legacy) Oregon State University Tanguay Lab 120 Hour Post-fertilization zebrafish Assay for Brain Malformation (AID 2283641)
In short: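 Static exposure of staged wild-type embryos until 120 hpf, kept at 28C with light excluded and final DMSO of 0.64% (vol/vol). Presence or absence of brain malformation was noted under brightfield; mortality precluded scoring.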

[9] = Tanguay_ZF_120hpf_SOMI_legacy: (Legacy) Oregon State University Tanguay Lab 120 Hour Post-fertilization zebrafish Assay for Somite Malformation (AID 2283647)
In short: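 Somitogenesis defects are recorded as binary calls in whole larvae at 120 hpf after continuous static chemical exposure starting at 6 hpf in dechorionated 5D embryos. DMSO serves as negative control and baseline.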

[10] = Tanguay_ZF_120hpf_PFIN_legacy: (Legacy) Oregon State University Tanguay Lab 120 Hour Post-fertilization zebrafish Assay for Pectoral Fin Malformation (AID 2283648);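 also: each larva judged yes or no for fin defect by brightfield with dead larvae skipped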
In short: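 Scoring of pectoral fin malformation was binary, made at 120 hpf on larvae exposed statically from 6 hpf after enzymatic chorion removal. Activity was fitted upward relative to DMSO controls at 0.64% (vol/vol).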

[11] = Tanguay_ZF_120hpf_CFIN_legacy: (Legacy) Oregon State University Tanguay Lab 120 Hour Post-fertilization zebrafish Assay for Caudal Fin Malformation (AID 2283649)
In short: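 Single dechorionated 5D wild-type embryos are dosed at 6 hpf (final DMSO 0.64%) and held statically at 28C. Caudal fin malformation is recorded as present or absent at 120 hpf under brightfield, excluding dead embryos.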

[12] = Tanguay_ZF_120hpf_CIRC_legacy: (Legacy) Oregon State University Tanguay Lab 120 Hour Post-fertilization zebrafish Assay for Circulatory Malformation (AID 2283651)
In short: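 Binary circulatory-malformation call at 120 hpf via brightfield imaging, relative to DMSO controls. Embryos (5D strain, chorion removed) received static, light-shielded exposure at 28C.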

[13] = read-out: kallikrein-3 (KLK3), KLK3 (gene 354); assay: LTEA_HepaRG_KLK3: Life Technologies and Expression Analysis (LTEA) Assay for kallikrein-3 (KLK3) using HepaRG (AID 2283652; active = hit-call score of the fitted dose curve at least 0.9, where 1 is the maximum; inactive = score below 0.9); conditions: mRNA level, 48 h; actives raise or lower the signal
In short: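 KLK3 transcript levels were measured by TaqMan qRT-PCR with normalisation to three housekeeping genes. HepaRG cultures received chemicals for 48 h at up to 100 uM (half-log, 8 points, 0.5% DMSO vehicle), fitted in both directions against DMSO.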

[14] = read-out: solute carrier (SLC22A6), SLC22A6 (gene 9356); assay: LTEA_HepaRG_SLC22A6: Life Technologies and Expression Analysis (LTEA) Assay for solute carrier (SLC22A6) using HepaRG (AID 2283653; active = hit-call score of the fitted dose curve at least 0.9, where 1 is the maximum; inactive = score below 0.9); conditions: mRNA level, 48 h; actives raise or lower the signal
In short: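 Gene-expression endpoint in HepaRG hepatic cells: duplicate 8-point concentration-response, highest 100 uM, 48 h treatment in serum-free medium with 0.5% DMSO. SLC22A6 expression measured by qRT-PCR, normalised to ACTB/GAPDH/POLR2A.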

[15] = Tanguay_ZF_120hpf_SWIM_legacy: (Legacy) Oregon State University Tanguay Lab 120 Hour Post-fertilization zebrafish Assay for Swim Bladder Malformation (AID 2283654);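 also: swim bladder malformation in each larva scored yes or no under brightfield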
In short: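 Static waterborne exposure of single dechorionated Tropical 5D zebrafish embryos, 6–120 hpf, 28C, 0.64% DMSO final. Read-out: swim bladder malformation, present/absent, relative to DMSO negative control; trimethyltin chloride 5uM served as positive control.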

[16] = Tanguay_ZF_120hpf_TRUN_legacy: (Legacy) Oregon State University Tanguay Lab 120 Hour Post-fertilization zebrafish Assay for Truncated Body (AID 2283655)
In short: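 Single dechorionated zebrafish embryos received test chemical from 6 hpf in 0.64% DMSO, kept at 28C. At 120 hpf, brightfield inspection noted any truncated body.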

[17] = Tanguay_ZF_120hpf_NC_legacy: (Legacy) Oregon State University Tanguay Lab 120 Hour Post-fertilization zebrafish Assay for Notochord and Tail Malformation (AID 2283656)
In short: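 Binary notochord-distortion calls, made by brightfield inspection, form the read-out; activity is fitted in the positive direction against DMSO. Exposure ran statically from 6 to 120 hpf at 28C with 0.64% DMSO.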

[18] = read-out: solute carrier (SLC10A1), SLC10A1 (gene 6554); assay: LTEA_HepaRG_SLC10A1: Life Technologies and Expression Analysis (LTEA) Assay for solute carrier (SLC10A1) using HepaRG (AID 2283657; active = hit-call score of the fitted dose curve at least 0.9, where 1 is the maximum; inactive = score below 0.9); conditions: mRNA level, 48 h; actives raise or lower the signal
In short: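 Cryopreserved HepaRG cells are thawed, plated and cultured 48 h; medium is then switched to serum-free induction medium and chemicals added (8 points, max 100 uM, 0.5% DMSO). After 48 h, RNA is isolated and SLC10A1 quantified by qRT-PCR.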

[19] = read-out: matrix metalloproteinase-1 (MMP1), MMP1 (gene 4312); assay: LTEA_HepaRG_MMP1: Life Technologies and Expression Analysis (LTEA) Assay for matrix metalloproteinase-1 (MMP1) using HepaRG (AID 2283658; active = hit-call score of the fitted dose curve at least 0.9, where 1 is the maximum; inactive = score below 0.9); conditions: mRNA level, 48 h; actives raise or lower the signal
In short: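 In this screen, human liver HepaRG cultures receive each chemical in duplicate for 48 h (top 100 uM, 0.5% DMSO). MMP1 expression is then quantified by TaqMan qRT-PCR with ACTB/GAPDH/POLR2A normalization.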

[20] = Tanguay_ZF_120hpf_PIG_legacy: (Legacy) Oregon State University Tanguay Lab 120 Hour Post-fertilization zebrafish Assay for Pigmentation Malformation (AID 2283650)
In short: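 Endpoint is incidence of abnormal pigmentation at 120 hpf in dechorionated 5D zebrafish exposed singly from 6 hpf at 28C, DMSO vehicle at 0.64%. Embryos dying by 24 or 120 hpf are excluded from scoring.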

Measured: AC50

CN(C)C(=O)Nc1ccc(Cl)cc1
inactive: [1] | [2] | [3] | [4] | [5] | [6] | [7] | [8] | [9] | [10] | [11] | [12] | [13] | [14] | [15] | [16] | [17] | [18] | [19]

CCNS(=O)(=O)C(F)(F)C(F)(F)C(F)(F)C(F)(F)C(F)(F)C(F)(F)C(F)(F)C(F)(F)F
active: [1] 43 µM | [2] 55.9 µM | [3] 53.6 µM | [4] 54.9 µM | [5] 41.5 µM | [6] 46.9 µM | [7] 53.8 µM | [8] 45.5 µM | [9] 9.56 µM | [10] 48.4 µM
inactive: [12] | [17]

CC(C)N(Cc1ccccc1)C(=O)C(C)(C)C
inactive: [1] | [2] | [3] | [4] | [5] | [6] | [7] | [8] | [9] | [10] | [11] | [12] | [15] | [16] | [17]

CN(C)c1ccc(C(=O)c2ccc(N(C)C)cc2)cc1
inactive: [11] | [16] | [17]
active: [1] 25.4 µM | [2] 25.2 µM | [3] 8.23 µM | [4] 27.7 µM | [5] 23.4 µM | [6] 12.9 µM | [7] 22.7 µM | [8] 48.7 µM | [9] 28.4 µM | [10] 17.2 µM | [12] 9.77 µM | [15] 30.1 µM

CN(C)c1ccccc1
inactive: [1] | [2] | [3] | [4] | [5] | [6] | [7] | [8] | [9] | [10] | [11] | [20] | [12] | [15] | [16] | [17]

CCCCC(CC)COC(=O)c1ccc(C(=O)OCC(CC)CCCC)c(C(=O)OCC(CC)CCCC)c1 (stereo not given)
inactive: [1] | [2] | [3] | [4] | [5] | [6] | [7] | [8] | [9] | [10] | [11] | [20] | [12] | [15] | [16] | [17]

CNC(=O)Oc1cccc2c1OC(C)(C)C2
active: [2] 6.79 µM | [4] 43.9 µM | [5] 36 µM | [16] 12.6 µM
inactive: [1] | [3] | [6] | [7] | [8] | [9] | [10] | [11] | [20] | [12] | [15] | [17]

Nc1ccc([N+](=O)[O-])cc1
inactive: [1] | [2] | [3] | [4] | [5] | [6] | [7] | [8] | [9] | [10] | [11] | [20] | [12] | [15] | [16] | [17]
